Records with an inconclusive call do not appear. Values without a mark were called inactive. Calls of active or inactive are those of the source. The call rests on the fitted dose curve; in most records, active means well fitted inhibition curve with a large enough effect; inconclusive means small, poorly fitted or top-dose-only effect; inactive means no such curve, though single readings can be large or run the other way.
Potency means the concentration at half of the fitted maximal effect.

Chain of N-terminal Xaa-Pro-Lys N-methyltransferase 1 (Homo sapiens) (Q9BV86 whole entry, looked up): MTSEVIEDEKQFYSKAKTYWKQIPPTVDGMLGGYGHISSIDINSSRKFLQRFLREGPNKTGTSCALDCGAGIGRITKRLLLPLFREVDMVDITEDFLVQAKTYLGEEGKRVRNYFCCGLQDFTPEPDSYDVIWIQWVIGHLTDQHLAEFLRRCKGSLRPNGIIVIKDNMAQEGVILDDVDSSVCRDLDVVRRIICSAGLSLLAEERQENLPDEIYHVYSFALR

For the first experiment, the target named is N-terminal Xaa-Pro-Lys N-methyltransferase 1 (Homo sapiens) (UniProt Q9BV86). The experiment in a line: qHTS Assay for Inhibitors of N-terminal methyltransferase 1 (NTMT1): LOPAC validation of the NTMT1 SAHH-coupled ThioGlo3 Assay (AID 1347143).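 Further: SAH from peptide methylation measured as thiol fluorescence via SAHH coupling and ThioGlo3; nearly all actives have a fitted effect of over 70% in size.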 On activity change, negative = inhibition: on the % scale 0 is the no-effect control and ±100 the full control effect. The note with it: recombinant NTMT1, SAHH-coupled ThioGlo3 fluorescence; series mostly up to 114 µM; activity change, negative = inhibition: at the top concentration. In short, it runs like this:
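In this qHTS pilot against the LOPAC set, 125nM NTMT1 met compounds tested at multiple concentrations, and fluorescence was normalized to background.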
(In qHTS, concentration-response curves come from the screen itself.)
Consider `Cc1ccc(/C(=C\CN2CCCC2)c2ccccn2)cc1`, for which the “activity change, negative = inhibition” value was -25%.
On to `CCC(=O)c1ccc2c(c1)N(CCCN(C)C)c1ccccc1S2`, for which the Potency is 39.8 µM (active).
`CN(C)CC[C@@H](c1ccc(Br)cc1)c1ccccn1`: the “activity change, negative = inhibition” value was -16.4%.
Still for that read-out and setting: the figure for `Cc1nc2sccn2c(=O)c1CCN1CCC(=C(c2ccc(F)cc2)c2ccc(F)cc2)CC1` is -21.4%.
The same measure, in the same setting: the figure for `Nc1c2c(nc3ccccc13)CCCC2O` (stereo unspecified) is -18.7%; for `CN(C)CC/C=C1\c2ccccc2COc2ccccc21` it is -23.6%.
Same read-out and setting: the figure for `COc1ccc(CCN(C)CCCC(C#N)(c2cc(OC)c(OC)c(OC)c2)C(C)C)cc1OC` (stereo unspecified) is -15.9%.
For the compound `Cc1ccc(Cl)c(Nc2ccccc2C(=O)O)c1Cl`, the “activity change, negative = inhibition” value was -0.602%.
As to `CC1=NS(=O)(=O)c2cc(Cl)ccc2N1`, the “activity change, negative = inhibition” value was -0.0915%.
Consider `CCN1CCC[C@H]1CNC(=O)c1c(O)c(Cl)cc(Cl)c1OC`, for which the Potency is 50.1 µM (active).
Regarding `O=C(O)CCCCCCCC(=O)O`, the “activity change, negative = inhibition” value is -5.64%.
Still for that read-out and setting: the figure for `CO[C@@]1(NC(=O)CSCC#N)C(=O)N2C(C(=O)O)=C(CSc3nnnn3C)CS[C@@H]21` is 4.47%; for `CCOC(=O)C1=C(C)NC(C)=C(C(=O)OC)C1c1cccc([N+](=O)[O-])c1` (stereo unspecified) it is -20.6%.
On the same count and under the same terms, the figure for `NC/C=C/C(=O)O` is -9.87%; for `CCCN(CCC)C(=O)C(CCC(=O)O)NC(=O)c1ccccc1` (stereo unspecified) it is -13.8%.
Still for that read-out and setting: next, `Cc1nc2c([nH]1)c(=O)n(C)c(=O)n2Cc1ccco1`: -14.7%; `NC(Cc1ccc(Cl)cc1)C(=O)O` (stereo unspecified): -16.2%; `C[C@]12CCC(=O)C=C1CC[C@@H]1[C@@H]2CC[C@@]2(C)[C@H]1CC[C@]2(O)C(=O)CO`: -22.1%.
Regarding `CCN(Cc1ccncc1)C(=O)C(CO)c1ccccc1` (stereo unspecified), the “activity change, negative = inhibition” value was -9.29%.
For the compound `CN(C)CCCN1c2ccccc2Sc2ccccc21`, the Potency was 44.7 µM (active).
In the case of `COC(=O)C1=C(C)NC(C)=C(C(=O)OC(C)(C)CN(C)CCC(c2ccccc2)c2ccccc2)C1c1cccc([N+](=O)[O-])c1` (stereo unspecified), the “activity change, negative = inhibition” value is -18.6%.
The same measure, in the same setting: the figure for `CN=C(NC#N)NCCSCc1nc[nH]c1C` is -5.11%; for `Nc1ncn([C@@H]2O[C@H](CO)[C@@H](O)[C@H]2O)c(=O)n1` it is -9.38%.
Turning to `CC(=O)[C@@]1(O)CC[C@H]2[C@@H]3CCC4=CC(=O)CC[C@]4(C)[C@H]3CC[C@@]21C`, the “activity change, negative = inhibition” value is -13.2%.
On the same count and under the same terms, the figure for `COCCc1ccc(OCC(O)CNC(C)C)cc1` (stereo unspecified) is -7.35%.
For `CN(C)CCOC(=O)COc1ccc(Cl)cc1`, the Potency was 56.2 µM (active).
In the case of `NC(=O)c1ncn([C@@H]2O[C@H](CO)[C@@H](O)[C@H]2O)c1O`, the “activity change, negative = inhibition” value was 35.2%.
The same measure, in the same setting: next, `CCCCCN(CCCCC)C(=O)C(CCC(=O)O)NC(=O)c1ccc(Cl)c(Cl)c1` (stereo unspecified): -0.612%.
Same read-out and setting: next, `CC(=O)OCC1=C(C(=O)O)N2C(=O)[C@@H](NC(=O)Cc3cccs3)[C@H]2SC1`: 13.3%.

A further experiment relates to Zika virus NS2B-NS3 protease (unlinked). In words: Optimization of GU AMC qHTS for Zika virus inhibitors: Unlinked NS2B-NS3 protease assay (AID 1347151). Further: nearly all actives have a fitted effect of over 80% in size.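 On activity change, negative = inhibition: 0% = no-inhibitor control and -100% = no-enzyme control.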 The note with it: recombinant ZIKV NS2B-NS3 protease, fluorogenic AMC substrate; series mostly up to 52.5 µM; activity change, negative = inhibition: at the top concentration. Summed up: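 Percent inhibition is derived from the 15-min change in AMC fluorescence, normalized against no-inhibitor and no-enzyme controls, then fitted to a 4-parameter Hill curve. Aprotinin was the intraplate control.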
On to `Cc1ccc(/C(=C\CN2CCCC2)c2ccccn2)cc1`, for which the “activity change, negative = inhibition” value is 6.88%.
Consider `OCCN1CCN(CC/C=C2/c3ccccc3Sc3ccc(C(F)(F)F)cc32)CC1`, for which the “activity change, negative = inhibition” value was 8.39%.
`CCC(=O)c1ccc2c(c1)N(CCCN(C)C)c1ccccc1S2`: the “activity change, negative = inhibition” value is 10.4%.
As for `CN(C)CC[C@@H](c1ccc(Br)cc1)c1ccccn1`, the “activity change, negative = inhibition” value is 5.07%.
Turning to `CCOC(=O)C1=C(C)NC(C)=C(C(=O)OC)C1c1cccc(Cl)c1Cl` (stereo unspecified), the Potency was 26.7 µM (active).
Turning to `Nc1c2c(nc3ccccc13)CCCC2O` (stereo unspecified), the “activity change, negative = inhibition” value is -21.5%.
The same measure, in the same setting: next, `CN(C)CC/C=C1\c2ccccc2COc2ccccc21`: 8.5%; `COc1ccc(CCN(C)CCCC(C#N)(c2cc(OC)c(OC)c(OC)c2)C(C)C)cc1OC` (stereo unspecified): 9.42%; `CC1=NS(=O)(=O)c2cc(Cl)ccc2N1`: -0.471%.
On to `O=C(O)CCCCCCCC(=O)O`, for which the “activity change, negative = inhibition” value is -1.6%.
The same measure, in the same setting: the figure for `O=C1NCN(c2ccccc2)C12CCN(CCCC(c1ccc(F)cc1)c1ccc(F)cc1)CC2` is 8.33%; for `COC(=O)[C@@H](N)Cc1ccc(O)c(O)c1` it is 65.5%.
On the same count and under the same terms, the figure for `CO[C@@]1(NC(=O)CSCC#N)C(=O)N2C(C(=O)O)=C(CSc3nnnn3C)CS[C@@H]21` is -8.86%; for `CCOC(=O)C1=C(C)NC(C)=C(C(=O)OC)C1c1cccc([N+](=O)[O-])c1` (stereo unspecified) it is -11.3%.
`NC/C=C/C(=O)O`: the “activity change, negative = inhibition” value was 5.55%.
`CCCN(CCC)C(=O)C(CCC(=O)O)NC(=O)c1ccccc1` (stereo unspecified): the “activity change, negative = inhibition” value was 7.49%.
For the compound `Cc1nc2c([nH]1)c(=O)n(C)c(=O)n2Cc1ccco1`, the “activity change, negative = inhibition” value is 3.77%.
Still for that read-out and setting: the figure for `C[C@@H](O)[C@H]1C(=O)N2C(C(=O)O)=C(SCCN=CN)C[C@H]12` is -4.84%.
On the same count and under the same terms, the figure for `NC(Cc1ccc(Cl)cc1)C(=O)O` (stereo unspecified) is -6.54%; for `C[C@]12CCC(=O)C=C1CC[C@@H]1[C@@H]2CC[C@@]2(C)[C@H]1CC[C@]2(O)C(=O)CO` it is -3.78%; for `CCN(Cc1ccncc1)C(=O)C(CO)c1ccccc1` (stereo unspecified) it is 2.03%.
Take `CN(C)CCCN1c2ccccc2Sc2ccccc21`: the “activity change, negative = inhibition” value was -2.08%.
The same measure, in the same setting: next, `CN=C(NC#N)NCCSCc1nc[nH]c1C`: -3.06%; `Nc1ncn([C@@H]2O[C@H](CO)[C@@H](O)[C@H]2O)c(=O)n1`: 2.28%.
Same read-out and setting: next, `CC(=O)[C@@]1(O)CC[C@H]2[C@@H]3CCC4=CC(=O)CC[C@]4(C)[C@H]3CC[C@@]21C`: 0.336%.
In the case of `COCCc1ccc(OCC(O)CNC(C)C)cc1` (stereo unspecified), the “activity change, negative = inhibition” value is 6.6%.
The same measure, in the same setting: next, `CN(C)CCOC(=O)COc1ccc(Cl)cc1`: 0.362%; `OC(CCN1CCCCC1)(c1ccccc1)C1CCCCC1` (stereo unspecified): 4.52%.
The same measure, in the same setting: the figure for `NC(=O)c1ncn([C@@H]2O[C@H](CO)[C@@H](O)[C@H]2O)c1O` is 4.09%; for `CCCCCN(CCCCC)C(=O)C(CCC(=O)O)NC(=O)c1ccc(Cl)c(Cl)c1` (stereo unspecified) it is -23.2%; for `CC(=O)OCC1=C(C(=O)O)N2C(=O)[C@@H](NC(=O)Cc3cccs3)[C@H]2SC1` it is -15.7%.
Turning to `COC(=O)[C@H]1[C@H]2C[C@@H]3c4[nH]c5cc(OC)ccc5c4CCN3C[C@H]2C[C@@H](OC(=O)c2cc(OC)c(OC)c(OC)c2)[C@@H]1OC`, the Potency is 15 µM (active).

Values taken from PubChem BioAssay (NCATS).
